From PubChem
ALOX15 inhib: 15-hLO (ALOX15) enzyme inhibition; P16050; purified 15hLO-1, xylenol orange hydroperoxide absorbance; Potency, µM (doses to about 57.1 µM), hits mostly inhibitors; actives 1.4% (n = 74,000); also: nearly all actives have a fitted effect of over 55% in size
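Quantitative HTS in 25 mM Hepes pH 7.5 containing 0.01% Triton X-100: human 15hLO-1 at 40 nM, arachidonic acid at 50 uM, 6 min turnover. Product quantified via ferrous oxidation/xylenol orange, 573:405 nm absorbance ratio.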
HEK293 cAMP cs: raises cAMP in parental HEK293 cells, TSHR agonist counter-screen; parental HEK293 CNG cAMP sensor, membrane potential fluorescence; Potency, µM (top dose mostly 57.1 µM), hits mostly activators; actives 2.5% (n = 73,000); also: nearly all actives have a fitted effect of over 55% in size
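Parental HEK 293 cells stably expressing a cAMP-gated CNG channel were loaded with membrane potential dye containing 100 uM RO 20-1724 for 60 min. Compound added for 30 min; depolarization read as fluorescence intensity at 590 nm.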
Tau filament bind: binders of human tau filaments. P10636. recombinant tau filaments, thioflavin S fluorescence, 15 h; filaments grown with octadecylsulfate alongside compound. Potency, µM (titrated, usually from 57.1 µM). actives 2% (n = 71,000). AID 596;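 also: actives lower thioflavin S fluorescence by blocking filaments or displacing dye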
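Tau 2 uM in ThS buffer dispensed; compound added; 60 uM ODS added (finals 1 uM tau, 30 uM ODS); 15 h 37 C; fluor ex450/em510.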
Luciferase inh: inhibitors of firefly luciferase; actives 2.2% (n = 72,000); P08659; purified firefly luciferase, luminescence, 8 min; Potency, µM (top dose mostly 57.1 µM), usual class: inhibitors; also: nearly all actives have a fitted effect of over 40% in size
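Here, luciferase activity is measured as luminescence following an 8 min room-temperature reaction at 10 uM ATP, pH 7.2. Every library sample is titrated.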
Bst PK mod: pyruvate kinase (B. stearothermophilus) modulation. purified pyruvate kinase, luminescence ATP production; ribose 5-phosphate activator present at AC10. Potency, µM. actives 1.2% (n = 51,000). AID 361; in the data active = potency below about 11 µM; inconclusive = mostly about 12 µM to 25 µM;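 the screen sought inhibitors and activators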
TSHR ag: TSH receptor (human) agonism | P16473 | HEK293-CNG-TSHR cells (CNG channel as cAMP sensor), membrane potential dye, cAMP | Potency, µM (series often up to 57.1 µM), hits mostly activators | actives 0.48% (n = 73,000) | AID 926; active = well fitted activation curve with a large enough effect in the main read-out, with a control signal flat, not every such curve was filed as active; inconclusive = small, poorly fitted or top-dose-only effect, or a change in a side signal; inactive = no such curve, though single readings can be large or run the other way; reference of the percent scale not stated here;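 also: the control signal comes from parental cells without the receptor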
Target sequence (P16473 whole entry, looked up): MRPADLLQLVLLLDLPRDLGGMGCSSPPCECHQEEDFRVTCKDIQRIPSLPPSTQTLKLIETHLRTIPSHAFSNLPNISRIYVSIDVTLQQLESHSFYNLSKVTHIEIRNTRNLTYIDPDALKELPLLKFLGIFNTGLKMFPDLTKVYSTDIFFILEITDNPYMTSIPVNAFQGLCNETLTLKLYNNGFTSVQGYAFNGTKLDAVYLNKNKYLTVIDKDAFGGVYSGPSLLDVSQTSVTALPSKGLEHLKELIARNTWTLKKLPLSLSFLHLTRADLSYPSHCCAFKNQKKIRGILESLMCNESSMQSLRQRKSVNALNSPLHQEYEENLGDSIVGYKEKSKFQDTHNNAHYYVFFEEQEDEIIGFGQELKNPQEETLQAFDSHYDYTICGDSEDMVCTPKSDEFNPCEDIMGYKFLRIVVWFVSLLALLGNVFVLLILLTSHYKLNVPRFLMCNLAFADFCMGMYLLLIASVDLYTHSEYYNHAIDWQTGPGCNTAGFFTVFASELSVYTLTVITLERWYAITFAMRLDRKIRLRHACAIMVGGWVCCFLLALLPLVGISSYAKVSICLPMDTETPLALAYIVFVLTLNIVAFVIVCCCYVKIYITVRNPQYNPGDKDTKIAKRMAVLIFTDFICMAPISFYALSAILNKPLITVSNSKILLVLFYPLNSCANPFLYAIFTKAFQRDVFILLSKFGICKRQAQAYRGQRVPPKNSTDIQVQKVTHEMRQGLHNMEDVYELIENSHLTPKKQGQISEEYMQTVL
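cAMP rise detected as CNG-channel membrane depolarization by fluorescent dye (emission 590 nm), 30 min after compound, following 60 min dye loading containing 100 uM RO 20-1724 at room temperature. Cells: TSHR/CNG HEK 293, with parental CNG HEK 293 as control.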
Numbers stand for hits; n = inactive; u = inconclusive; x = not tested or not shown; [ ] = remark or other dose. Shown are actives, neighbours in structure and some others; about 7.8% of the full set was active somewhere. Unless noted, calls follow the shape of the dose curve; as a rule, active = well fitted curve in the direction sought with a large enough effect; inconclusive = small, poorly fitted or top-dose-only effect, or another doubt; inactive = no such curve, though single readings can be large; an effect the other way counts as inactive or inconclusive.

SMILES	ALOX15 inhib	HEK293 cAMP cs	Tau filament bind	Luciferase inh	Bst PK mod	TSHR ag
O=C(CSc1nnnn1-c1cccc2c1CCCC2)N1CCOCC1	n	n	n	n	10.6	n
CCN(CC)S(=O)(=O)c1cccc(-c2nnc(SCCOc3ccc(Cl)cc3)o2)c1	n	u	n	n	n	u
COc1cc2c(cc1OC)C(C)N(C(=O)CCN1C(=O)C3C4C=CC(C4)C3C1=O)CC2 (stereo not drawn)	n	n[2.29 µM]	n	n	n	n
CCOC(=O)c1c(NC(=O)c2ccn(CC)n2)sc2c1CCCC2	u	n	n	n	n	n
CC1=C(/C=C\C(=O)O)C(C)(C)CCC1	n[11.4 µM]	n[11.4 µM]	n[11.4 µM]	n[11.4 µM]	x	n[11.4 µM]
CCOC(=O)c1cc2sccc2n1CC(=O)N1CCc2ccccc21	n	16µM	n	n	n	u
Cc1nnc(NC(=O)c2sc3ccccc3c2Cl)s1	n	n	n	2µM	2.1	n
CC(C)CC(c1nnnn1CC1CCCO1)N1CCN(C2CCCC2)CC1 (stereo not drawn)	n	n	n	n	n	n
O=C(O)NCc1ccccc1 (tested in a mixture with another compound)	n[11.4 µM]	u	n[11.4 µM]	n[11.4 µM]	x	u
Cc1ccc2c(c1)cc(CN(Cc1cccs1)C(=O)c1ccco1)c1nnnn12	n	16µM	n	n	n	u
Cc1cc(C(=O)NC(C)c2ccc3c(c2)OCO3)cs1 (stereo not drawn)	n	n	n	n	n	n
COc1ccc2c(c1)-c1nc(NC(=O)c3ccco3)sc1CC2	n	n	n	n	x	n
CN1CCN(c2ncc3nc(-c4ccccc4)c(=O)n(CCC#N)c3n2)CC1	n	u	n	n[11.4 µM]	x	u
O=C(Cl)c1cccc([N+](=O)[O-])c1	n	n	n	x	x	u
O=C(O)CC[P+](c1ccccc1)(c1ccccc1)c1ccccc1	n[11.4 µM]	3.2µM	n[11.4 µM]	n[11.4 µM]	x	u
O=C(COc1ccc2c(c1)CCC2)N1CCc2ccccc21	n	25µM	n	25µM	n	u
O=c1c2ccccc2nnn1CSc1nc2cc(Cl)ccc2c(=O)n1Cc1ccco1	n	2µM	n	n	n	u
CCOC(=O)c1sc(NC(=O)CN2CCCC2)c(C(=O)OCC)c1C	n	n	n	n	n	n
CC(=O)[C@H](C(=N)C#N)C(=O)Nc1ccccc1	n[11.4 µM]	n[11.4 µM]	n[11.4 µM]	n[11.4 µM]	x	n[11.4 µM]
CCOC(=O)c1cc(-c2ccccc2)sc1N	u	n	25µM	n	n	n
COC(=O)c1ccc(CSc2nc3ccccc3c(=O)n2Cc2ccco2)o1	n	7.94µM	n	n	n	u
Nn1c(SCC(=O)NC2CCCc3ccccc32)nnc1-c1cccs1 (stereo not drawn)	n	0.2µM	n	n	x	u
CCc1c(C)nc2cc(-c3ccc(OC)cc3)[nH]n2c1=O	n	n	n	20µM	u	n
COc1cccc(C2C=C(c3ccc(Br)s3)Nc3ncnn32)c1OC (stereo not drawn)	n	n	n	n	n	20µM
Nc1ccc(N=Nc2ccccc2)c(N)n1	u	n	13µM	u	x	u
Cc1cc(C)n(-c2ccc(C(=O)OCc3nnc(-c4ccccc4)o3)cc2)n1	n	32µM	n	n	n	u
O=C1C2C3C=CC(C3)C2C(=O)N1CNc1ccc(O)cc1 (stereo not drawn)	u	n	16µM	n	n	n
Cc1nc(NC(=O)c2ccccc2)sc1-c1csc(N)n1	n	n	n	15.8µM	n	n
CC1CCN(C(=O)C2Cc3ccccc3CN2S(=O)(=O)c2ccc(F)cc2)CC1 (stereo not drawn)	n	20µM	n	n	n	u
COc1ccccc1C(=O)n1nc(-c2ccc(Cl)cc2)nc1N	13µM	n	n	n	n	n
